This excerpt belongs to a sample that is enriched for hits.
TTR transcr act – TTR transcription activators in neuroblastoma reporter cells, primary screen, cell-based, luminescence, SH-SY5Y, TTR promoter Gaussia luciferase | activation, % at 16.7 µM | 100% = recombinant luciferase protein wells | AID 1117267, 2014 | 92,000 compounds, 1.3% hits;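 active = activation above the mean of all tested compounds plus 3 SD, cut at about 9.5% in these data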;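 note: cells exposed to compounds for one day before reading; 0% = median of all test compound wells on the plate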
TTR inh HuH7 – TTR promoter reporter inhibitors in hepatoma cells, counter-screen for TTR transcription activator project, cell-based, luminescence, HuH7 hepatoma. shares compounds with TTR transcr act. HuH7 TTR promoter-Gaussia luciferase reporter. inhibition, % at 16.7 µM. 1,100 compounds, 4% hits. AID 1117279, 2014;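 active = average inhibition above the solvent-only control wells' mean plus 3 SD, cut at about 15% in these data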;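 note: 0% = cells with DMSO only and 100% = cells with inhibitor control FD; inhibitors lower well luminescence so higher value means more inhibition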
TTR up confirm – TTR transcription activators, retest, confirmation, cell-based, luminescence, SH-SY5Y, triplicate. SHSY5Y TTR promoter Gaussia luciferase; 100% = purified Lucia enzyme wells, no cells. 1,100 tested, under 10 active. shares compounds with TTR transcr act. activation, % at 16.7 µM;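 active = mean activation above a set limit taken from the earlier primary screen, cut at about 11% in these data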;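 note: 0% = DMSO-treated cells and 100% = recombinant Lucia luciferase without cells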
The depositor's hits bear a star.

SMILES	TTR transcr act	others
O=C(CSc1nc2ccccc2n1-c1ccccc1)NCC1CCCO1 (configuration not stated)	2
Cc1ccc(S(=O)(=O)N(Cc2ccccc2)c2ccccc2C(=O)NCc2cccnc2)cc1	-2
O=C(NCCc1ccccc1)C1CCN(S(=O)(=O)c2cccc3nonc23)CC1	-3
CCn1c(=O)cc(OCC(=O)NCC2CCCO2)c2ccccc21 (configuration not stated)	-2
CCC1(CC)NC(=O)N(CC(=O)OCC(=O)Nc2ccccc2OC(F)F)C1=O	-1
COc1ccc(N=Cc2[nH]c3ccccc3c2O)cc1	14*	TTR inh HuH7=-1;TTR up confirm=0
O=C(NCCCNC(=O)c1cccs1)c1cccs1	-2
O=C(NNC(=S)NC(=O)c1cccs1)c1cccnc1	-2
Cc1ccccc1-c1cc2c(c3c1ccn3C)C1CCC2C1 (configuration not stated)	10*	TTR inh HuH7=-6;TTR up confirm=1
COC(=O)[C@H](Cc1ccccc1)NC(=O)NCc1ccc(C)cc1	-2
O=C(Cc1cc(=O)[nH][nH]1)N/N=C/c1c(Cl)cccc1Cl	-1
CCc1cccc(NC(=O)CN2C(=O)NC3(CCCCCCC3)C2=O)c1	3
CCOC(=O)CSc1nc(-c2ccncc2)ccc1C#N	24*	TTR inh HuH7=-1;TTR up confirm=-1
Cc1cc(C(=O)CSc2nnc3ccccn23)c(C)n1-c1ccccc1	-1
Cc1ccc(NC(=O)COC(=O)Cn2cnc3ccccc32)c([N+](=O)[O-])c1	-1
COc1ccccc1N1CCN(C(=O)CSc2nnc(NC(=O)C(C)C)s2)CC1	13*	TTR inh HuH7=-28;TTR up confirm=0
CCc1cc(C(=O)N2CCN(c3ccccn3)CC2)sc1C	0
O=C1CC(Nc2ccc(N3CCOCC3)cc2)C(=O)N1c1ccccc1F (configuration not stated)	-2
CCNc1nc2cccnc2s1	-1
COc1cc(NS(=O)(=O)c2ccc(NC(=O)COc3ccc(C)cc3)cc2)nc(OC)n1	0
CCC[C@H]1[C@@H](NC(=O)Nc2ccc3c(c2)OCO3)CC[C@@]23CCCN2C(=O)CCC[C@@H]13	0
Cc1ccc(S(=O)(=O)N2CCN(C(=O)CN3C(=O)NC(C)(CCC(C)C)C3=O)CC2)c(C)c1 (configuration not stated)	-3
Clc1cccc(-c2nc3ccc(Br)cn3c2Cc2ccccc2)c1	-1
Cn1nc(CC(=O)NC2CCCCC2)c2ccccc2c1=O	10*	TTR inh HuH7=0;TTR up confirm=-1
COc1ccc(OCC(=O)Nc2ccccc2OC)cc1	6
SMILES	TTR transcr act	others
CCc1noc(C)c1C(=O)Nc1cc(S(=O)(=O)N2CCCCC2)ccc1N(C)C	11*	TTR inh HuH7=-13;TTR up confirm=0
Cc1cccc(C)c1NC(=S)NCCc1ccc(O)c(O)c1	-2
CCC(C)CCN1C(N(C)C)=NC[C@@H]1Cc1ccccc1 (some centres not stated)	1
Fc1ccc(Nc2ncnc3sc4c(c23)CCC4)cc1F	2
c1ccc(CCc2nc3ccccc3[nH]2)cc1	1
Cc1cc(SCC(=O)O)nc2ccccc12	30*	TTR inh HuH7=-2;TTR up confirm=1
CC(=C/c1ccccc1)/C=N/n1c(-c2ccncc2)n[nH]c1=S	0
O=C(O)c1ccc(COc2ccccc2/C=C2\NC(=O)N(Cc3ccc(F)cc3)C2=O)cc1	9
C=CCC[C@@H](Cc1ccc(F)cc1)C(=O)OC[C@@H](NC(=O)[C@H](CC=C)CC(=O)NCCO)C(C)(C)C	0
C=CCn1c(Sc2nc(C)cs2)nc2c1c(=O)[nH]c(=O)n2C	5
COc1ccccc1C(=O)Nc1ccc(-c2nnn(CC(=O)N3CCN(C(=O)c4ccco4)CC3)n2)cc1	-2
c1ccc(CNc2nc3ccccc3[nH]2)cc1	9.9*	TTR inh HuH7=-4;TTR up confirm=1
OCCNC(=S)Nc1ccc(Oc2ccccc2)cc1	1
c1coc(CSc2ncnc3c2oc2ccccc23)c1	1
Cc1ccc(-n2c(=O)c3c4c(sc3n3c(=S)[nH]nc23)CCC4)cc1	15*	TTR inh HuH7=-8;TTR up confirm=2
Cc1[nH]c2c(ccc3cccnc32)c1C	12*	TTR inh HuH7=-28;TTR up confirm=-1
CC1(C)O[C@@H](CC(=O)O)[C@]23CO[C@H](C(=O)[C@]4(C)C2CC[C@@]2(C)[C@H](c5ccoc5)OC(=O)C5O[C@]524)[C@@H]13 (some centres not stated)	22*	TTR inh HuH7=-2;TTR up confirm=1
CC(C)(C)c1cc(C(=O)CCN2CCOCC2)cc(C(C)(C)C)c1O	-4
CC(C)(C)[C@@H]1CCC(=O)N(CC[C@H](N=[N+]=[N-])c2ccccc2)CC1	0
Cc1ccc(-c2n[nH]c(=S)n2/N=C/c2sccc2C)cc1	1
Cn1c(=O)cc(SCC(=O)NCC2CCCO2)c2ccccc21 (configuration not stated)	3
CN(C(=O)c1ccc(NC(=O)Cc2ccc(NC(=O)C3CCN(C(=O)C4CCC4)CC3)cc2)cc1)C1CCCC1	1
CC(/C=N\NC(=O)CN1CCN(Cc2ccccc2)CC1)=C\c1ccco1	0
COc1ccc(C(C)(NC(C)=O)c2nc(-c3cccc(C(=O)O)c3)cs2)cc1 (configuration not stated)	10.0*	TTR inh HuH7=-20;TTR up confirm=0
CCNC(=S)Nc1ccc(NC(=O)c2ccccc2O)cc1	0
SMILES	TTR transcr act	others
CC(=O)NCC(=O)N(Cc1ccco1)C1(C(=O)NC2CCCCC2)CCCCC1	4
CCSc1nc2ccccc2n1CC(N)=O	0
C#CCNC(=O)C[C@@H]1C[C@@]2(C(=O)OC)CC(C)(C)CC=C2N(Cc2ccccc2)C1=O	0
O=C(C1CCCCC1)N1C[C@H](n2cc(-c3ccc(F)cc3)nn2)[C@@H](O)C[C@@H]1c1ccc(Cl)cc1	1
COc1ccc(S(=O)(=O)N2CCC[C@H]2C(=O)NCc2ccc(Cl)cc2)cc1	2
O=C(CN1CCOCC1)Nc1ccc(-c2nc3ccccc3[nH]2)cc1	1
COc1ccccc1NC(=O)CCC(=O)c1ccc(-c2ccccc2)cc1	-3
O=C(NCCN1CCOCC1)C(=O)NCC1OCCN1S(=O)(=O)c1cc(F)ccc1F (configuration not stated)	2
CCC1(C)Cc2ccccc2C(=O)N1 (configuration not stated)	-2
COc1ccc(-c2cc(=O)[nH]c(N3CCN(Cc4ccccc4)CC3)n2)cc1	1
CC(=O)c1sc2nc(-c3ccc(C)cc3)c3c(c2c1N)CCCC3	3
Cn1c(CCc2ccccc2)nnc1SCC(=O)N1CCOCC1	1
O=C(OCC(=O)N1CCCC1)c1c[nH]c2ccccc12	2
Cc1nc2nc(-c3ccccc3)[nH]n2c(=O)c1Cc1ccccc1	-2
Clc1ccc(-n2nnc(-c3nccs3)n2)cc1Cl	6

Assay outcomes: PubChem BioAssay, The Scripps Research Institute Molecular Screening Center
